PAFAH1B2 inh: blocks human PAF acetylhydrolase 1b catalytic subunit 2 | recombinant PAFAH1B2, FP-rhodamine activity probe, fluorescence polarization | inhibition, % at 3.39 µM | 1.2% of 340,000 active | AID 492953;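 active = inhibition above the mean of all tested compounds plus 3 SD, cut at about 24% in these data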
PAFAH1B3 FP inh: blocks human PAF acetylhydrolase 1B catalytic subunit 3. Q15102. recombinant PAFAH1B3, FP-rhodamine probe, fluorescence polarization. inhibition, % at 3.39 µM. 0.28% of 340,000 active. AID 492972;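 active = inhibition above the screen-wide average of all tested compounds plus 3 SD, cut at about 25% in these data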
Target sequence (Q15102 whole entry, looked up): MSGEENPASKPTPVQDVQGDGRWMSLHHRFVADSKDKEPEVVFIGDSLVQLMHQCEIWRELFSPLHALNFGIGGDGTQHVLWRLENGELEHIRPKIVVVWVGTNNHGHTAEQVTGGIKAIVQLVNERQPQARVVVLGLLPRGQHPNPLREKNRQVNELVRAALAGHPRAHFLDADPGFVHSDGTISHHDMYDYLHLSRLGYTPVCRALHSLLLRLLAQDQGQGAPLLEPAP
pPAFAH FP inh: pPAFAH (human) enzyme inhibition. inhibition, % at 3.39 µM. 1.5% of 330,000 active. Q13093. recombinant pPAFAH, FP-rhodamine probe fluorescence polarization;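 active = inhibition above the mean inhibition across the screen plus 3 SD, cut at about 25% in these data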;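 note: inhibitors block binding of the rhodamine activity-based probe so polarization drops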
PAFAH2 inh: PAFAH2 (human) inhibition. 0.99% of 340,000 active. Q99487. recombinant PAFAH2, FP-rhodamine activity probe, fluorescence polarization. AID 492956. inhibition, % at 3.39 µM;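 active = inhibition above the mean over all tested compounds plus 3 SD, cut at about 30% in these data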;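 note: inhibitors block probe labeling of enzyme so polarization drops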
EBNA-1 inh: blocks EBNA-1 binding to DNA; EBNA-1 DNA binding, fluorescence polarization; inhibition, % at 14.8 µM; 0.34% of 300,000 active; in the data active = inhibition above about 28%
ZTA DNA inh: counter-screen for EBNA-1 inhibitors: inhibitors of Epstein-Barr virus ZTA. AID 2234. 0.15% of 320,000 active. inhibition, % at 11 µM. ZTA-DNA binding, fluorescence polarization; in the data active = inhibition above about 33%
Each line names hits and unclear results; the compound was inactive in the other large screens. This is a sample that favours compounds with a hit; in the whole collection about 2.9% have one here.

N#CC(c1ccc(=O)[nH]n1)c1ccc(Cl)cc1Cl (configuration not stated)	pPAFAH FP inh 34
CC=Cc1cc(OC)c2c(c1)C(C)C(c1ccc(O)c(OC)c1)O2 (configuration not stated)	none (no result: pPAFAH FP inh, EBNA-1 inh, ZTA DNA inh)
CC(=O)N/C(=C/c1ccc2c(c1)OCO2)C(=O)NCc1ccccc1	none
Cc1cccc(C)c1NS(=O)(=O)c1ccc(-c2ccc(=O)[nH]n2)o1	none
CCC(C)(C)NC(=O)C(c1cccc(OC)c1)N(C(=O)CNC(=O)c1cccs1)c1cccnc1 (configuration not stated)	none
CC12CCC(C1)C(C)(C)C2NS(=O)(=O)c1ccc(F)cc1 (configuration not stated)	PAFAH1B2 inh 26 (no result: EBNA-1 inh)
O=c1cc2c(=O)oc3cc(O)c(O)oc3c2c(O)c1O	PAFAH1B2 inh 30, PAFAH1B3 FP inh 79, PAFAH2 inh 62 (no result: pPAFAH FP inh, EBNA-1 inh, ZTA DNA inh)
COC(=O)c1sc(NC(=O)c2cc(C)on2)nc1C	none
Cc1ccn2c(=O)nc(SCC(=O)N3CCCC3)nc2c1	none
CN(C(=O)CCN1C(=O)c2ccccc2C1=O)c1ccccc1	none
CC1(C)Nc2ccc(O)cc2-c2c1ssc2=S	pPAFAH FP inh 26
CCCCOc1ccc(C(=O)OCC(=O)NC2CCCC2)cc1	pPAFAH FP inh 25, PAFAH2 inh 85
COc1cc(N)c(Cl)cc1C(=O)OCC(=O)NCC1CCCO1 (configuration not stated)	none (no result: EBNA-1 inh, ZTA DNA inh)
O=C(NC1CCCC1)C(c1cccnc1)N(C(=O)c1csnn1)c1ccc(F)cc1 (configuration not stated)	none
O=C(Nc1cccc(Cl)c1)N1CCN2C(=O)c3ccccc3C12c1ccccc1 (configuration not stated)	PAFAH1B2 inh 25
O=C(CSc1ccccc1C(=O)O)NC1CCCCCC1	none
CCn1c(CSc2nc3ccccc3[nH]2)nc2cc(C(=O)O)ccc21	none
O=C(NNS(=O)(=O)c1ccc(Br)cc1)c1ccccc1-n1cccc1	PAFAH1B2 inh 29
CCCCOc1ccc(S(=O)(=O)NC(=O)NCc2ccc(OCCC)cc2)cc1	PAFAH1B2 inh 42
CCN(CCCNC(=O)C1CCN(S(=O)(=O)N2CCC3(CC2)OCCO3)CC1)c1ccccc1	none
Cc1ccc([C@@H]2CC=C(C(=O)O)CN2S(=O)(=O)c2ccc(C)cc2)cc1	PAFAH1B2 inh 29
Cc1ccc(OCC(=O)OCC(=O)NC2CCCC2)cc1C	none (no result: EBNA-1 inh)
Cc1cccc(C(=O)OCC(=O)Nc2ccc3c(c2)OCCO3)c1O	none (no result: EBNA-1 inh)
N#Cc1ccccc1S(=O)(=O)N1CCN(C(=O)c2cn(-c3ccccc3)nc2-c2cccnc2)CC1	none (no result: EBNA-1 inh)
CCc1ccc(-n2c(C)nc3cc(C(=O)NCc4cccnc4)ccc32)cc1	none
O=C(O)CN1C(=O)/C(=C\c2cc([N+](=O)[O-])ccc2OCc2ccccc2Cl)SC1=S	pPAFAH FP inh 44.9
Cc1c(Cl)cnc(NC(=O)COC(=O)c2cccc(S(=O)(=O)N3CCc4ccccc4C3)c2)c1Cl	none
CC1CCCN(C(=O)c2cccc(S(=O)(=O)N3CCCC3)c2)C1 (configuration not stated)	none (no result: EBNA-1 inh)
CCCCCCCCN1[C@@H](CC(=O)O)c2ccc(C(F)(F)F)cc2S1(=O)=O	PAFAH1B2 inh 30.6
O=C(COC(=O)Cc1ccc(Br)cc1)NC12CC3CC(CC(C3)C1)C2	PAFAH1B2 inh 38, pPAFAH FP inh 26
Cc1ccn2c(=O)nc(SCC(=O)N3CCC(C)CC3)nc2c1	pPAFAH FP inh 26
O=C(O)c1ccc(CN2C(=O)c3cccc4c([N+](=O)[O-])ccc(c34)C2=O)cc1	PAFAH1B3 FP inh 31 (no result: pPAFAH FP inh, EBNA-1 inh, ZTA DNA inh)
O=C(Nc1cccc(-c2nc3ccccc3s2)c1)C1=COCCO1	none
COc1ccccc1CNC(=O)COC(=O)c1cc(C)oc1C	none
CCN(CC(=O)Nc1sc2c(c1C#N)CCC(C)C2)Cc1nc2ccccc2c(=O)[nH]1 (configuration not stated)	PAFAH1B2 inh 27
NC(=O)CSc1nc2scc(-c3ccco3)c2c(=O)n1-c1ccccc1	pPAFAH FP inh 28
COc1ccc([C@@H]2CC=C(C(=O)O)[C@H](c3ccc(C(C)(C)C)cc3)N2S(=O)(=O)c2ccc(C)cc2)cc1OC	none (no result: EBNA-1 inh, ZTA DNA inh)
Cc1cc(SCC(=O)N/N=C/c2ccc(O)c(O)c2)c(C)cc1Br	pPAFAH FP inh 26
Clc1cccc2sc(N3CCCC3)nc12	none
Cc1c([N+](=O)[O-])cc(S(=O)(=O)Nc2ccc(-c3ccc(N4CCCC4)nn3)cc2)cc1[N+](=O)[O-]	pPAFAH FP inh 29
CCOC(=O)C1=C(c2ccccc2)N=c2s/c(=C\c3ccco3)c(=O)n2C1c1cccs1 (configuration not stated)	pPAFAH FP inh 29
CCOC(=O)c1sc(N(Cc2ccccc2)C(=O)COC(=O)c2ccccc2O)nc1C	PAFAH1B2 inh 42
